Source: PubChem (National Center for Advancing Translational Sciences (NCATS))
Most compounds without a hit are left out; they make up all but 21% or so of the library.
Sm TGR block: S. mansoni TGR enzyme inhibition; AID 485364; Potency, µM (top dose mostly 114 µM), most hits filed as inhibitors; purified TGR, DTNB reduction, TNB absorbance 405 nm; 360,000 compounds, 3% hits; note: nearly all actives have a fitted effect of over 60% in size
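Kinetic colorimetric format: TGR-catalysed, NADPH-driven DTNB reduction monitored via TNB absorbance. Enzyme dispensed at 20 nM; compound exposure 15 min at room temperature before reaction start.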
NS1 inh: influenza NS1 inhibition. Potency, µM (series often up to 46.1 µM). 270,000 compounds, 0.4% hits; calls by dose curve; note: actives are rising curves; nearly all actives have a fitted effect of over 50% in size
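Growth recovery, yeast-based: influenza A NS1 expressed in S. cerevisiae causes slow growth, and suppressors are detected by OD600. The parent strain without NS1 is used as positive control.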
Shiga inhibitor: Shiga toxin inhibition; 290,000 compounds, 9.2% hits; AID 2315; inhibition, % at 38.7 µM; Vero cells, Shiga toxin protein synthesis inhibition reporter; in the data active = inhibition mostly above about 28%, no sharp cut-off; inactive = mostly below about 43%
Cycloheximide cs: affects cycloheximide protein synthesis inhibition readout, counter-screen; cell reporter, cycloheximide protein synthesis inhibition counterscreen; max response, %; 300,000 compounds, 12% hits; AID 2314; in the data active = max response mostly above about 13%, no sharp cut-off; inactive = mostly below about 14%; note: read at 38.3 µM for the half of the compounds with a filed dose
Pf growth 96h: inhibits malaria parasite growth, 96 h. P. falciparum luciferase reporter growth, 96 h. Potency, µM (highest dose often 28.7 µM), hits mostly inhibitors. 320,000 compounds, 6.9% hits. AID 504834
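Delayed-death screen, second-generation endpoint: infected erythrocytes, 2% hematocrit, 0.05% parasitemia final; 96 hours at 37 C, 5% CO2; luciferase detection reagent; luminescence decrease equals reduced growth.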
Pf growth 48h: inhibits P. falciparum growth in the first generation, 48 h. Potency, µM (titrated, usually from 28.7 µM), most hits filed as inhibitors. 310,000 compounds, 5.9% hits. P. falciparum luciferase growth in erythrocytes, 48 h
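In quantitative HTS format, infected erythrocytes bearing luciferase-reporter parasites were treated for a single generation at 37 C. Luminescence after adding detection reagent served as the growth measure.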
A number is an active result; i = inactive; ? = inconclusive; nt = no result shown; [ ] = remark or other dose. Unless noted, calls come from the whole dose curve; as a rule, active = well fitted curve in the direction sought with a large enough effect; inconclusive = small, poorly fitted or top-dose-only effect, or another doubt; inactive = no such curve, though single readings can be large; an effect the other way counts as inactive or inconclusive.

SMILES	Sm TGR block	NS1 inh	Shiga inhibitor	Cycloheximide cs	Pf growth 96h	Pf growth 48h
O=C(C1=C[C@@H](c2ccc3c(c2)OCO3)C[C@@H](OCc2ccc(CO)cc2)O1)N1CCOCC1	i	i	i	i	?	i
O=C(c1cccc(Oc2ccccc2)c1)N1CCN(c2ccccn2)CC1	i	nt	i	i	i	i
CCN(CC)S(=O)(=O)c1cccc(NC(=O)c2cc(=O)[nH]c3ccccc23)c1	i	i	i	i	i	i
CN1CCN(c2ccc(C(=O)c3ccc(F)cc3)cc2)CC1	i	i	110.6	i	i	i
N#CCSc1ccccc1NC(=O)COC(=O)Cc1c[nH]c2ccccc12	i	nt	nt	nt	6.57µM	10.4µM
Cc1nn(CCCC(=O)Nc2c(F)cc(F)cc2Br)c(C)c1[N+](=O)[O-]	i	nt	i	i	i	i
Cc1cc(S(=O)(=O)N2CCCCC2)c(C)s1	i	i	i	i	i	i
CC(C)CN(CCNC(=O)CN1C(=O)COc2ccc(S(=O)(=O)N3CCC(C)CC3)cc21)CC(C)C	i	i	i	i	11.7µM	?
CC(C)(C)Cc1nc(-c2ccccn2)no1	i	i	76.2	34.1	i	i
NC(N)=NCCC[C@H](NC(=O)c1ccccc1)C(=O)Nc1ccc([N+](=O)[O-])cc1	nt	nt	i	i	nt	nt
Cc1ccc(C(=O)NNC(=O)/C=C\C(=O)O)cc1	?	i	70	42	i	i
CC(=O)c1sc(NC(=O)c2ccc(C)c(C)c2)nc1C	?	nt	47	47	i	i
O=C(Cn1cc(SCc2ccc(Cl)cc2)c2ccccc21)N1CCOCC1	i	i	32	26	?	i
COC(=O)C(C)(C)ONC(=O)Nc1ccc([N+](=O)[O-])cc1	i	i	i	i	?	i
CCn1ccnc1CN1CCc2c([nH]c3ccccc23)C1CC(C)C (stereo unspecified)	i	i	i	i	?	?
CCn1cc2nc(SCC(=O)Nc3ccc(C)cc3C)n(Cc3ccc(C)cc3)c(=O)c2n1	i	nt	nt	nt	nt	nt
COc1cc(/C=N/NC(=O)CCc2c(C)n[nH]c2C)cc(OC)c1OC	i	i	i	i	?	nt
COC(=O)c1ccc(NC(=S)NC2CCCCC2C)cc1 (stereo unspecified)	i	i	i	25	?	i
O=C(O)C/C(=C\c1ccco1)C(=O)O	nt	i	nt	nt	nt	nt
Nc1nn(-c2cccc(F)n2)cc1-c1ccccc1	i	i	107	40	i	i
O=C(Nc1ccccc1C(F)(F)F)C1CCN(S(=O)(=O)Cc2ccccc2)CC1	i	nt	nt	nt	nt	nt
c1ccc2c(c1)nc(NCc1ccc3c(c1)OCO3)n2CCN1CCOCC1	nt	i	i	i	i	i
CN1CCOc2ccc(S(=O)(=O)N3CCN(S(=O)(=O)c4c(F)cccc4F)CC3)cc21	i	nt	i	i	?	?
Cc1ccccc1/C=C\c1nc2ccccc2c(=O)[nH]1	nt	i	89.2	45.8	i	?
Cc1cncn1CCc1nc2c3ccccc3nc(SCC(=O)Nc3ccccc3F)n2n1	i	nt	nt	nt	nt	nt
SMILES	Sm TGR block	NS1 inh	Shiga inhibitor	Cycloheximide cs	Pf growth 96h	Pf growth 48h
COc1ccc(-c2nc(CS(=O)(=O)CC(=O)NC3CCCCC3C)c(C)o2)cc1 (stereo unspecified)	?	i	i	i	i	i
Cc1ccc(S(=O)(=O)N(C)C)cc1NC(=O)CN1CCN(Cc2ccccc2)CC1	i	nt	i	i	i	i
COc1cc(/C=C(\NC(C)=O)C(=O)NC(C)(C)C)ccc1OC(C)=O	i	i	i	i	i	i
COc1cccc(-c2cc(-c3cccnc3)nc(N)c2C#N)c1	i	i	i	i	i	i
O=S(=O)(c1ccc2nc(COc3ccc(Cl)cc3Cl)[nH]c2c1)N1CCOCC1	i[11.4 µM]	i	i	14	i	nt
COc1cc(C2Nc3ccccc3C(=O)N2c2ccc(Cl)cc2)c(Cl)cc1OCC(=O)O (stereo unspecified)	i	i	70.9	53.9	i	i
Cc1ccccc1NC(=S)N1CCC(NC(=O)c2ccco2)CC1	i	nt	i	i	3.29µM	i
COc1ccc(OC)c(CN2CCC(C(=O)N3CCOCC3)CC2)c1	i	i	i	i	9.3µM	i
O=C(O)c1ccc(CNCc2ccc(Cl)cc2Cl)cc1	i	i	i	i	nt	i
COC(=O)C1=C(NC(C)=O)CCS1	i	i	i	i	?	i
CCOC(=O)c1c(-c2ccc(OC)cc2)cn2ccccc12	i	i	i	i	i	i
C#CCN(C)CCCOc1ccc(Cl)cc1Cl	i	i	81	27	i	i
CSc1cccc(NC(=O)c2ccco2)c1	i	i	108	30	nt	i
